Peg3 prom inh-1 – reduces Peg3 promoter-driven luciferase expression in HeLa. HeLa PEG-Prom luciferase reporter, luminescence, overnight. inhibition, % at 20 µM. 360,000 tested, 1.7% active;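 active = inhibition of at least 50% at 20 µM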
KKLEB tox – CF airway cell cytotoxicity counter-screen; activity change (cytotoxicity), % at 5 µM; KKLEB CF airway cells viability, ATPlite luminescence, overnight; hits give low values; cells stimulated with P. aeruginosa culture filtrate; 360,000 tested, 0.36% active; AID 602141;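 active = corrected activity change at or below -50% at 5 µM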
HIF-2a inh – inhibitors of HIF-2a. 786-0 RCC cells HIF-2a reporter, luciferase luminescence, overnight. inhibition, % at 18.8 µM. 360,000 tested, 0.72% active. AID 624352;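 active = inhibition of the luminescence signal of 40% or more relative to plate controls, in a single-dose primary screen at 18.75 µM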
Shn3 3UTR inh – Schnurri-3 reporter inhibition in Clone20 osteoblasts | AID 588674 | inhibition, % at 12.5 µM | 360,000 tested, 0.52% active | Clone20 osteoblast Shn3 3'UTR firefly luciferase, 24 h;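 active = mean inhibition of at least 75% with every replicate also reaching 75%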;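 note: 0% = median of neutral control wells and 100% = pilot-screen positive control compound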
CF NFkB inh – blocks PAF-induced NF-kB reporter in cystic fibrosis cells; KKLEB NF-kB-GFP reporter, GFP fluorescence overnight; inhibition, % at 5 µM; 360,000 tested, 0.86% active;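 active = at least 50% inhibition at 5 µM, scaled per plate between neutral and stimulator controls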;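 note: PAF is a Pseudomonas aeruginosa culture filtrate used as stimulus; plate controls were PAF-stimulated DMSO wells for no effect and unstimulated DMSO wells for full effect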
MITF TRPM1 inh – inhibitors of MITF-driven TRPM1 promoter in melanoma cells. inhibition, % at 12.5 µM. 330,000 tested, 0.83% active. SK-MEL-5 TRPM1 promoter luciferase, 24 h;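 active = mean inhibition across replicates of 60% or more, whatever share of single replicates reaches that level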
Peg3 prom inh-2 – confirmation of Peg3 promoter inhibitors | 1,300 tested, 84% active | AID 602417 | inhibition, % at 20 µM | shares compounds with Peg3 prom inh-1 | HeLa PEG-Prom luciferase reporter, luminescence, overnight;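 active = at 20 µM dose, 40% or more inhibition averaged across four replicates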
* marks the source's active call; other numbers are inactive results; nt = no result given; ! = not active in a repeat. Rows were chosen to be rich in hits. Some 2.7% of all compounds tested hit in one or more screens of this group.

SMILES	Peg3 prom inh-1	KKLEB tox	HIF-2a inh	Shn3 3UTR inh	CF NFkB inh	MITF TRPM1 inh	Peg3 prom inh-2
COc1ccc(Cl)c(-c2cc(C(=O)Nc3ccc(F)cc3)[nH]n2)c1	-273	6	-234	-36	-11	nt	nt
COc1ccc(CN(C)CCCn2cnc3c(SC)ncnc32)cc1OC	-12	4	-1	-10	-16	nt	nt
CCOC(=O)C1=C(COCCN)NC(C)=C(C(=O)OC)C1c1ccccc1Cl (stereo unspecified)	69*!	5	6	-8	16	22	89*
CCc1nc2ccc(C(=O)Nc3ccc(Cl)c(Cl)c3)cn2c1N(C)Cc1ccc(OC)cc1	-96	-31	-277	-21	42	nt	nt
CN(C)CCN(Cc1ccco1)C(=O)c1cc2c(Cl)nc3ccccc3c2s1	40	-27	20	-2	-9	-8	nt
Cc1ccc(C)c(OCC(O)CN2CCC(CN3C(=O)c4cccc5cccc(c45)C3=O)CC2)c1 (stereo unspecified)	99*	-18	8	69	7	nt	97*
CCN1CCc2c(sc(NC(=O)c3ccc(S(=O)(=O)N4CCCCCC4)cc3)c2C(=O)NC)C1	71*	6	16	11	5	67*	62*
COc1cccc(-c2nc3ccc(C(=O)NC(C)Cc4cccnc4)cc3o2)c1 (stereo unspecified)	-226	-12	-219	-18	18	-48	nt
O=C(CNc1ccccc1)N/N=C/c1c(O)ccc2ccccc12	64*	-9	-2	91*	3	13	68*
CC1=C(C(=O)N(C(C)C)C(C)C)CC(CC(=O)NC2CCCCC2)C(=O)N1Cc1ccc(F)cc1 (stereo unspecified)	14	4	4	-6	-6	nt	nt
CCOc1cccc(/C=N/NC(=S)Nc2cc(S(=O)(=O)N3CCOCC3)ccc2N2CCOCC2)c1O	53*	-6	19	82	15	44	57*
Cc1cn(-c2cc(C(=O)Nc3ccc(C)c(NC(=O)N4CCNC4=O)c3)cc(C(F)(F)F)c2)cn1	8	-9	9	4	32	1	nt
O=C(CN1CCOCC1)N/N=C/c1c(O)ccc2ccccc12	16	1	-11	85	15	1	nt
CC(=O)c1cccc(Nc2ncnc3ccc(Br)cc23)c1	23	-11	21	1	46	2	nt
COCCOC(=O)c1[nH]c2c(c1C)C(=O)CC(c1cc(OC)c(OC)c(OC)c1)C2 (stereo unspecified)	19	-5	14	79	-16	13	nt
CN(C)CCCN(C(=O)c1ccc(S(=O)(=O)N(C)Cc2ccccc2)cc1)c1nc2cc3c(cc2s1)OCO3	68*	-29	5	-24	17	85*	89*
Cc1ccc(C2=NC(=O)/C(=C/c3cc(O)c(O)c(Br)c3)S2)cc1	67*	-6	13	-13	-7	3	67*
O=C(/C=C/c1ccccc1)NC(NC(=S)Nc1cccc(Cl)c1)C(Cl)(Cl)Cl (stereo unspecified)	79*	-4	32	65	7	20	67*
COc1cc(/C=N/NC(=O)CCN2CCCCC2)ccc1O	4	-3	6	-15	-10	-15	nt
COc1cc(OC)c(OC)cc1/C=N/Nc1nc2ccccc2[nH]1	0	13	20	-3	-1	8	nt
CC(=O)NCCOc1cccc2ccccc12	-5	15	3	8	-12	17	nt
CCOc1cc(/C=N/Nc2nc(-c3cccc(S(=O)(=O)N4CCCC4)c3)cs2)ccc1O	52*	23	9	40	-16	2	47*
COCCCNCCCOc1ccc(Cl)cc1C(C)(C)C	62*	-2	-1	18	4	0	40
O=C(Nc1cccc(Cl)c1N1CCCC1)c1ccc([N+](=O)[O-])o1	10	-3	7	-30	10	23	nt
CCC(C)n1cnc2c(c1=O)c1nc3ccccc3nc1n2-c1ccc2c(c1)OCCO2 (stereo unspecified)	56*	-17	-7	28	9	-8	18

Assay outcomes as filed in PubChem BioAssay.
